Experimental data as given in the supplement of paper PMC11865577.
Counter-ions that a name gives are not always drawn.

Columns and labels:
Experiment in all cases: normalised indicator fluorescence (fraction of RNA + indicator signal without compound); higher = less displacement of indicator (weaker competition)
Conditions in all cases: compound concentration: 5 uM, 30 min
hsa-mir-191 loop = tested on: hsa-mir-191 loop
Outline: (§1)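 In 96-well plates, RNA was combined with a TO-PRO-1 or TO-PRO-3 indicator in 20 mM phosphate pH 7.0 containing 20 mM NaCl and 80 mM KCl. Each compound was added as 0.25 μL of a 1 mM DMSO stock, giving about 5 uM final, and fluorescence was read on an Infinite 200 PRO after 30 min (excitation 485 or 620 nm). Values are the blank-corrected indicator fluorescence (buffer plus indicator subtracted) divided by the signal of RNA plus indicator without compound, averaged over two independent experiments.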

hsa-mir-21 loop = tested on: hsa-mir-21 loop
Outline: as §1

hsa-mir-221 loop = tested on: hsa-mir-221 loop
Outline: as §1

hsa-mir-374a loop = tested on: hsa-mir-374a loop
Outline: as §1

hsa-mir-6850 loop = tested on: hsa-mir-6850 loop
Outline: as §1

[1] = indicator: TO-PRO-1 0.1 uM, RNA concentration: 0.1 uM
[2] = indicator: TO-PRO-3 0.5 uM, RNA concentration: 0.5 uM

Compound | normalised indicator fluorescence (hsa-mir-191 loop; [1]) | normalised indicator fluorescence (hsa-mir-191 loop; [2]) | normalised indicator fluorescence (hsa-mir-21 loop; [1]) | normalised indicator fluorescence (hsa-mir-21 loop; [2]) | normalised indicator fluorescence (hsa-mir-221 loop; [1]) | normalised indicator fluorescence (hsa-mir-221 loop; [2]) | normalised indicator fluorescence (hsa-mir-374a loop; [1]) | normalised indicator fluorescence (hsa-mir-374a loop; [2]) | normalised indicator fluorescence (hsa-mir-6850 loop; [1]) | normalised indicator fluorescence (hsa-mir-6850 loop; [2])
Oc1cc(O)c2c(c1)O[C@H](c1ccc(O)c(O)c1)[C@@H](O)C2 [(+)-Catechin Hydrate] | 0.971 | 1.07 | 0.941 | 1.02 | 1.02 | 1.13 | 1.15 | 1.22 | 0.975 | 1.09
Fc1ccc(-c2nc3n(c2-c2ccncc2)CCS3)cc1 | 1.08 | 1.08 | 0.993 | 1.02 | 1.07 | 1.13 | 1.09 | 1.18 | 0.947 | 1.04
Cc1c(F)cc(C(=O)NC2CC2)cc1-c1ccc(C(=O)NCC(C)(C)C)cn1 [Losmapimod] | 0.997 | 1.02 | 0.887 | 1.04 | 1.07 | 1.08 | 1.06 | 1.13 | 0.95 | 1.06
C1CCN2C[C@@H]3C[C@@H](CN4CCCC[C@@H]34)[C@H]2C1 [(-)-Sparteine sulfate pentahydrate] | 0.913 | 1.02 | 0.863 | 1.2 | 1.09 | 1.06 | 1.14 | 1.14 | 0.921 | 1.05
Cc1cccc(CC(=O)N2CCc3c2ccc(-c2cn(C)c4ncnc(N)c24)c3F)n1 | 1.03 | 1.06 | 1 | 1.04 | 1.08 | 1.01 | 1.14 | 1.06 | 0.973 | 0.993
CNC(=O)c1ccc(C)c(-n2c(C)cc(OCc3ccc(F)cc3F)c(Br)c2=O)c1 | 1.02 | 1.03 | 1.03 | 1.02 | 1.19 | 1.05 | 1 | 1.08 | 0.914 | 1.04
CCNC(=O)c1noc(-c2cc(C(C)C)c(O)cc2O)c1-c1ccc(CN2CCOCC2)cc1 [Luminespib] | 1.08 | 1.05 | 1.03 | 1.02 | 1.06 | 1.05 | 1.04 | 1.15 | 1.01 | 1.06
C[S+]([O-])c1ccc(-c2nc(-c3ccc(F)cc3)c(-c3ccncc3)[nH]2)cc1 (stereo not given) | 0.969 | 1.02 | 1.05 | 1.02 | 1.01 | 1.05 | 1.07 | 1.04 | 1.08 | 1.04
O=C(COc1ccc(Cl)cc1)NC1CCC(NC(=O)COc2ccc(Cl)cc2)CC1 (stereo not given) | 1.03 | 1.04 | 0.954 | 1.03 | 1.05 | 1.01 | 1.07 | 1.08 | 0.894 | 1.05
COC(=O)C1=CC[C@@]23CC[C@@H]([C@@](C)(/C=C/C=C(\C)C(=O)O)OC2=O)[C@@]3(OC(C)=O)CC1 [Pseudolaric Acid B] | 1.02 | 0.949 | 1.02 | 0.979 | 0.969 | 0.93 | 0.998 | 1.19 | 1.03 | 1.03
O=C1C[C@@H](c2ccc(O)cc2)Oc2cc(O)cc(O)c21 [Naringenin] | 0.927 | 1.03 | 0.942 | 1.05 | 1.07 | 0.975 | 1.17 | 1.18 | 0.978 | 1.02
O=C(O)CCc1ccc(O)cc1O [Hydroumbellic acid] | 1.11 | 1.05 | 0.973 | 1.06 | 0.989 | 1.16 | 1.1 | 1.13 | 1.1 | 1.04
O=c1c(O)c(-c2cc(O)c(O)c(O)c2)oc2cc(O)cc(O)c12 [Myricetin] | 0.403 | 0.684 | 0.387 | 0.742 | 0.505 | 0.659 | 0.543 | 0.424 | 0.604 | 0.969
N=C(NCCCCCCNC(=N)NC(=N)Nc1ccc(Cl)cc1)NC(=N)Nc1ccc(Cl)cc1 [Chlorhexidine hydrochloride] | 1.01 | 0.962 | 0.896 | 1 | 1.01 | 0.981 | 1.06 | 1.05 | 0.906 | 1.04
CCCC(C(=O)OCCN(CC)CC)(c1ccccc1)c1ccccc1 [Proadifen hydrochloride] | 1.01 | 1.04 | 0.923 | 1 | 1.08 | 1.05 | 1.16 | 1.17 | 0.941 | 1.02
Cc1oncc1C(=O)Nc1ccc(C(F)(F)F)cc1 [Leflunomide] | 0.986 | 0.97 | 0.91 | 1.03 | 1 | 1.11 | 1.11 | 1.36 | 0.838 | 1.01
CCNC(=O)c1[nH]nc(-c2cc(Cl)c(O)cc2O)c1-c1ccc(OC)cc1 | 1.01 | 1.05 | 1.05 | 1.06 | 1.02 | 0.975 | 1.11 | 1.11 | 0.952 | 1.05
Nc1c(Br)cc(Br)cc1CN[C@H]1CC[C@H](O)CC1 [Ambroxol] | 0.949 | 1.04 | 0.88 | 1.17 | 1.04 | 1.02 | 1.16 | 1.12 | 0.965 | 1.06
O=[N+]([O-])c1ccc(-c2nc(-c3ccc(F)cc3)c(-c3ccncc3)[nH]2)cc1 | 1.06 | 1.03 | 0.973 | 1.03 | 1.16 | 1.03 | 1.59 | 1.15 | 0.975 | 1.03

Compound | normalised indicator fluorescence (hsa-mir-191 loop; [1]) | normalised indicator fluorescence (hsa-mir-191 loop; [2]) | normalised indicator fluorescence (hsa-mir-21 loop; [1]) | normalised indicator fluorescence (hsa-mir-21 loop; [2]) | normalised indicator fluorescence (hsa-mir-221 loop; [1]) | normalised indicator fluorescence (hsa-mir-221 loop; [2]) | normalised indicator fluorescence (hsa-mir-374a loop; [1]) | normalised indicator fluorescence (hsa-mir-374a loop; [2]) | normalised indicator fluorescence (hsa-mir-6850 loop; [1]) | normalised indicator fluorescence (hsa-mir-6850 loop; [2])
CC(C)(O)[C@@H]1CC[C@](C)([C@H]2[C@@H](O)C[C@@]3(C)[C@@H]4C[C@H](O)[C@H]5C(C)(C)[C@@H](O[C@@H]6OC[C@@H](O)[C@H](O)[C@H]6O[C@@H]6O[C@H](CO)[C@@H](O)[C@H](O)[C@H]6O)CC[C@@]56C[C@@]46CC[C@]23C)O1 [Astragaloside III] | 1.09 | 1.07 | 1.01 | 1.02 | 1.06 | 1.07 | 1.04 | 1.19 | 0.952 | 1.11
C[C@H]1[C@H](C)CC[C@]2(C(=O)O[C@@H]3O[C@H](CO[C@@H]4O[C@H](CO)[C@@H](O[C@@H]5O[C@H](C)[C@H](O)[C@@H](O)[C@H]5O)[C@H](O)[C@H]4O)[C@@H](O)[C@H](O)[C@H]3O)CC[C@]3(C)C(=CC[C@@H]4[C@@]5(C)C[C@@H](O)[C@H](O)[C@@](C)(CO)[C@@H]5CC[C@]43C)[C@H]12 [Asiaticoside] | 1.02 | 1.03 | 0.968 | 0.996 | 0.992 | 1.03 | 1.09 | 1.16 | 1.03 | 1.11
C[C@H](CCC(=O)NCCS(=O)(=O)O)[C@H]1CC[C@H]2[C@@H]3[C@@H](O)C[C@@H]4C[C@H](O)CC[C@]4(C)[C@H]3CC[C@]12C [Tauroursodeoxycholic Acid] | 1.03 | 1.01 | 0.892 | 1.01 | 1.02 | 1.05 | 1.06 | 1.13 | 0.975 | 1.02
Oc1ccc(-c2nc(-c3ccc(F)cc3)c(-c3ccncc3)[nH]2)cc1 | 1.1 | 1.04 | 0.993 | 1.03 | 1.08 | 1.13 | 1.09 | 1.2 | 0.999 | 1.04
CC(=O)c1ccc(S(=O)(=O)NC(=O)NC2CCCCC2)cc1 [Acetohexamide] | 0.972 | 1.04 | 0.846 | 1.09 | 1.08 | 1.05 | 1.18 | 1.21 | 0.908 | 1.08
CC(=O)Oc1c(C)c(C)c2c(c1C)CCC(C)(CCC[C@H](C)CCC[C@H](C)CCCC(C)C)O2 (stereo not given in full) [Vitamin E Acetate] | 1.01 | 1.05 | 0.923 | 1.04 | 1.1 | 1.05 | 1.01 | 1.02 | 0.957 | 1.02
CC(C)=CCC[C@](C)(O[C@@H]1O[C@H](CO)[C@@H](O)[C@H](O)[C@H]1O)[C@H]1CC[C@]2(C)[C@@H]1[C@H](O)C[C@@H]1[C@@]3(C)CC[C@H](O)C(C)(C)[C@@H]3[C@@H](O[C@@H]3O[C@H](CO)[C@@H](O)[C@H](O)[C@H]3O[C@@H]3OC[C@@H](O)[C@H](O)[C@H]3O)C[C@]12C [Notoginsenoside R1] | 1.04 | 1.01 | 1 | 0.991 | 1.15 | 0.995 | 1.21 | 1.09 | 0.982 | 1.01
CN1CCN(c2ccc(C(=O)Nc3n[nH]c4ccc(Cc5cc(F)cc(F)c5)cc34)c(NC3CCOCC3)c2)CC1 [Entrectinib] | 1.11 | 1.04 | 1.04 | 1.04 | 1.04 | 1.18 | 1.09 | 1.56 | 1.01 | 1.03
OC[C@H]1O[C@@H](Oc2ccc(O)cc2)[C@H](O)[C@@H](O)[C@@H]1O [Arbutin] | 0.981 | 1.07 | 1.01 | 1.03 | 1.08 | 1.04 | 1.13 | 1.04 | 0.964 | 1.07
O=C1O[C@H]([C@@H](O)CO)C(O)=C1O [L(+)-Ascorbic acid] | 1.01 | 1 | 0.953 | 1 | 1.05 | 1.11 | 1.05 | 1.12 | 1.09 | 1.06
O=c1ccc2ccc(O)c(O)c2o1 [Daphnetin] | 1.01 | 0.873 | 1.09 | 0.941 | 0.91 | 0.965 | 1.09 | 1.03 | 1.19 | 0.881
CC1=NN(c2ccccc2)C(=O)C1 [Edaravone] | 1.06 | 1.11 | 1.07 | 1.04 | 1.05 | 1.04 | 1.06 | 1.12 | 1.05 | 1.05
C/C1=C/CC[C@H](C)C(=O)C[C@@H](C(C)C)C(=O)C1 [Curdione] | 1.05 | 1.02 | 1.04 | 1.09 | 1.05 | 1.16 | 1.07 | 1.26 | 1.14 | 1.06
CC1(C)OC(=O)C=C[C@]2(C)[C@H]3CC[C@@]4(C)[C@H](c5ccoc5)OC(=O)[C@H]5O[C@]54[C@]3(C)C(=O)C[C@@H]12 [Obacunone] | 1.07 | 1.03 | 1.06 | 1.08 | 1.12 | 1.07 | 1.11 | 1.09 | 0.979 | 1.05
COc1ccc(C(=C2C(=O)Nc3ccccc32)c2ccc(OC)cc2)cc1 | 1 | 1.03 | 0.92 | 1.03 | 1.1 | 1.09 | 1.08 | 1.15 | 0.944 | 1.03
CCc1cc(C(N)=S)ccn1 [Ethinamide] | 1.07 | 1.01 | 1.1 | 1.04 | 1.04 | 1.07 | 1.18 | 1.2 | 1.04 | 1.05
O=C(O)/C=C/c1ccc(Cn2ccnc2)cc1 [Ozagrel hydrochloride] | 0.95 | 0.992 | 1.01 | 1.02 | 1 | 0.921 | 1.07 | 1.12 | 1.02 | 1.03
COc1c(C)cnc(Cn2cnc3c(Cl)nc(N)nc32)c1C | 1.04 | 1.04 | 0.99 | 1.04 | 1.01 | 1.06 | 1.19 | 1.09 | 1.02 | 1.05
